Sampled rows, rich in hits. Any-hit rate of the full collection: about 3.4%.
FBW7 act: FBW7 E3 ligase activators, primary screen, biochemical, AlphaScreen, human | 650,000 tested, 0.13% active | F-box/WD repeat-containing protein 7 (Homo sapiens), Q969H0 | AID 1259310, 2017 | normalized activity (activation), % at 26.1 µM | AlphaScreen FBW7–phospho-cyclin E peptide binding, activator screen; in the data active = normalized activity above about 1.9%;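 note: purified mutant Fbw7 with reduced substrate affinity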
MITF inh: MITF inhibitors, primary screen, biochemical, AlphaScreen, human | Microphthalmia-associated transcription factor (Homo sapiens), O75030 | AlphaScreen MITF homodimerization, bead proximity signal | inhibition, % at 2.6 µM | 650,000 tested, 0.91% active | AID 1259374, 2018; in the data active = inhibition above about 50%;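 note: 0% = vehicle wells with protein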
TEAD-YAP block: TEAD-YAP interaction inhibition, primary screen, TEAD-YAP interaction inhibitor project, luminescence, HEK-TIYL cells; TEAD-Gal4/YAP UAS-luciferase luminescence; inhibition, % at 9.12 µM; 640,000 tested, 1.4% active; AID 1259422, 2018; in the data active = inhibition above about 32%;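 note: 0% = median of test compound wells and 100% = reference inhibitor wells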
GPR151 activ: activators of human GPR151, primary screen, cell-based, PathHunter beta-arrestin, luminescence; PathHunter beta-arrestin GPR151 cells; G-protein coupled receptor 151 (Homo sapiens), Q8TDV0; activation, % at 11.2 µM; 650,000 tested, 1% active; in the data active = activation above about 4.9%;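 note: 0% = median of compound wells and 100% = cells with positive control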
An asterisk follows results filed as active.

SMILES	FBW7 act	MITF inh	TEAD-YAP block	GPR151 activ
O=C1/C(=C/c2cn(Cc3c(F)cccc3Cl)c3ccccc23)Sc2ccccc21	0	-12	-3	0
Cc1cc(C)c2c(c1)NC(c1ccc(S(=O)(=O)N3CCOCC3)cc1)C1CC=CC21 (configuration not stated)	0	26	7	0
CC(=O)Nc1cc(OC(C)=O)c2nonc2c1OC(C)=O	-2	39	99*	-5
OCc1ccccc1-c1cnn2c(N3CCOCC3)ccnc12	0	12	94*	-4
CC1=C(C)/C(=N\S(=O)(=O)c2ccccc2)C=C(Cl)C1=O	0	6	1	-1
CCOC(=O)c1oc2ccccc2c1NC(=O)c1ccccc1OCC	0	7	53*	0
C[C@H]1NC(=O)[C@@H]2C[C@H](NC(=O)NCc3cccc(F)c3)CN2C1=O	0	0	19	-1
CCOc1ccccc1NC(=O)COc1ccc(F)cc1	0	-3	-10	0
c1ccc(-c2ccc(-c3nc(-c4ccccn4)no3)cc2)cc1	0	-2	95*	-12
CC[n+]1ccccc1/C=C/c1ccc(N(C)C)cc1	0	1	47*	2
CC(C)(C)c1ccc(C(=O)Nc2nnc(-c3ccc(C(C)(C)C)cc3)s2)cc1	0	-12	-8	0
COc1ccccc1/C=C/C(=O)c1ccc(O)cc1	0	-5	-21	-1
NCCNC(=O)/C(=N\O)c1ccccc1	0	4	15	0
CCn1c(-c2ccc(F)cc2)csc1=Nc1cc(OC)c(Cl)cc1OC	-1	28	33*	2
Cc1nc(N2CCCc3ccccc32)c2cc(C)sc2n1	0	-13	46*	0
O=C(Nc1ccc2c(c1)CCCN2C(=O)c1cccs1)NC(c1ccccc1)c1ccccc1	0	-1	45*	0
Cc1ccc(NC(=O)Nc2nnc(N3CCCC(C)C3)s2)c(Cl)c1 (configuration not stated)	0	-4	-4	1
COc1ccc2sc3ccccc3c(=O)c2c1	1	-16	-40	-5
Clc1ccc(-c2cn3c4ccccc4nc3n2CCCNC2CCCCC2)cc1	3.1*	-17	-13	3
COc1ccc(CCNc2nc(Nc3cccnc3)nc3c2ncn3-c2ccccc2)cc1	0	13	37*	-1
CN1CCN(C(=O)/C(=C\c2ccco2)NC(=O)c2ccco2)CC1	0	3	2	0
O=C(CSc1ccccc1)Nc1c(C(=O)C2CC2)oc2ccccc12	0	10	1	-1
N#C/C(=C\c1ccc(Cl)cc1)c1nc(-c2cc3cc(Br)ccc3oc2=O)cs1	0	-2	7	1
CCOC(=O)CN1CCN(c2ccc(-c3cccc(OC)c3)cn2)CC1	0	3	71*	0
Cc1ccc(-c2ccc3c(c2)CC(CNC(=O)Cc2nc(-c4ccccc4)n[nH]2)O3)nc1 (configuration not stated)	0	7	1	1
SMILES	FBW7 act	MITF inh	TEAD-YAP block	GPR151 activ
CN(CC(=O)Nc1ccc(Cl)cc1)C(=O)CCl	0	-13	71*	0
Cc1cccc(-n2c(C)cc(/C=C3/C(=N)N4C=CSC4=NC3=O)c2C)c1C	0	-1	46*	-1
O=C(Nc1ccccc1)c1cccc(N2CCCC2CO)n1 (configuration not stated)	0	11	-28	-1
S=C(NCc1ccccc1)N/N=C/c1ccccn1	0	52*	89*	-1
Cc1cc(C)c2c3c1C1C=CCC1CN3C(C(=O)O)C1CC=CC21 (configuration not stated)	2.5*	25	-2	0
CCCC(=O)NC(c1ccc(SC)cc1)c1ccc2cccnc2c1O (configuration not stated)	-1	15	82*	-1
CC(C)c1ccc(C2CC(c3ccc(F)cc3)=NN2c2nc(-c3ccc(Cl)cc3)cs2)cc1 (configuration not stated)	0	0	-8	4
COc1ccccc1CNc1ncnc2sc(C)cc12	0	0	32*	-1

From PubChem BioAssay
